# Measurements as given in the OligoGym collection.
# How the values were obtained:
# Assay in all cases: pooled miR-30 sensor sort-seq; sequence = guide strand
# Conditions in all cases: shRNA
# NDE1 = target: NDE1
# NDUFA9 = target: NDUFA9
# NDUFA7 = target: NDUFA7
# NLRP9 = target: NLRP9
# NMNAT2 = target: NMNAT2
# NMD3 = target: NMD3
# NMRAL1 = target: NMRAL1
# NLRP3 = target: NLRP3
# NPBWR1 = target: NPBWR1
# NOTCH4 = target: NOTCH4
# NOXA1 = target: NOXA1
# NOX3 = target: NOX3
# NPR1 = target: NPR1
# NPC1L1 = target: NPC1L1
# NPSR1 = target: NPSR1
# NPEPL1 = target: NPEPL1
# Note: reference of the scale not given here.
sequence,measurement,setting,value
TCTTCGAGAGACATGATCGTGG,sensor-assay potency score (higher = more potent),NDE1,-0.394
TTAACTGCATTAACAATTCCTT,sensor-assay potency score (higher = more potent),NDUFA9,-0.73
TAGAATCTTTATCTCTCGCGTC,sensor-assay potency score (higher = more potent),NDUFA9,-0.0518
TCGCTTGGAGATCTCCTGGTAG,sensor-assay potency score (higher = more potent),NDUFA7,-0.223
TACTTTCTCTCCAACAGCCTTA,sensor-assay potency score (higher = more potent),NDUFA9,0.0635
TTATTTCAAAGACTCTTGCTAC,sensor-assay potency score (higher = more potent),NDUFA9,-0.0759
TAGCGTAGCTGCAGCTTCCCCT,sensor-assay potency score (higher = more potent),NDUFA7,-0.864
TTGTTGGTAATGAACATTGAGC,sensor-assay potency score (higher = more potent),NLRP9,-1.13
TAGTCAAACACTGATACCCCAA,sensor-assay potency score (higher = more potent),NMNAT2,-0.77
TAAATGTTGACAATGCTTCAGG,sensor-assay potency score (higher = more potent),NLRP9,0.0203
TTGATATCATTCCAGCACCTGC,sensor-assay potency score (higher = more potent),NMD3,-1.29
TCCAGCAATAGCATCATCCTGA,sensor-assay potency score (higher = more potent),NMNAT2,-0.521
TAGTCCTCAGGAGTCATCTTGG,sensor-assay potency score (higher = more potent),NMRAL1,-0.467
TAGAAATCTACTTCTATGGCAC,sensor-assay potency score (higher = more potent),NMNAT2,0.539
TAAAAGTATCCTAATACTCAGG,sensor-assay potency score (higher = more potent),NMNAT2,-0.84
TTTATTTCTAAAGGAAACCTAA,sensor-assay potency score (higher = more potent),NMNAT2,-0.873
TTCTGTGTCAGAAGTATCCGGA,sensor-assay potency score (higher = more potent),NLRP9,0.451
TTAACTTTAAGTCTCTTAGAAT,sensor-assay potency score (higher = more potent),NMD3,-1.22
TTGTATTCCTCGTCAATCCAAG,sensor-assay potency score (higher = more potent),NLRP9,-0.958
TTATATTAAATAGGAAACCTGT,sensor-assay potency score (higher = more potent),NMNAT2,-0.594
TTGGTCACGATGAAGGTGGCGT,sensor-assay potency score (higher = more potent),NMRAL1,-0.0574
TTTACAAACAGGCTGAGCCAGC,sensor-assay potency score (higher = more potent),NLRP9,-0.948
TAACAGACTTTCTGGATGCTGC,sensor-assay potency score (higher = more potent),NMNAT2,-0.475
TTCTCATAAAGGTCTCTCCTGT,sensor-assay potency score (higher = more potent),NLRP3,-0.131
TTGAAGGATAGCACCATTCATC,sensor-assay potency score (higher = more potent),NMD3,-0.92
TCTATAGACACATTCTAGCATC,sensor-assay potency score (higher = more potent),NLRP9,-0.783
TTTTTTTGCAACAAACTGCTCA,sensor-assay potency score (higher = more potent),NLRP9,0.0842
TTGATTAATACCACATCTGGAA,sensor-assay potency score (higher = more potent),NMD3,-0.0213
TGTGATGACAACAACACCCGAT,sensor-assay potency score (higher = more potent),NLRP3,0.603
TTAGCCATTATCTTCATGCTGG,sensor-assay potency score (higher = more potent),NMD3,0.243
TTTATATCTTGGACTATGCTGC,sensor-assay potency score (higher = more potent),NMD3,0.0732
TAAAGAACATTGTCTTTGCTTT,sensor-assay potency score (higher = more potent),NMNAT2,-0.457
TTGGTGATGGGATTGAAGCTGC,sensor-assay potency score (higher = more potent),NMNAT2,-0.365
TACTTAACAAGTCTGATCTTGC,sensor-assay potency score (higher = more potent),NMD3,0.186
TATTGCTAGAACACTTAGGGAG,sensor-assay potency score (higher = more potent),NLRP9,0.102
TTAACAAGTCTGATCTTGCTTA,sensor-assay potency score (higher = more potent),NMD3,0.213
TCGAATACACACACAAATCTGG,sensor-assay potency score (higher = more potent),NMD3,-0.268
TTCACTAAAATAATCAACGTAA,sensor-assay potency score (higher = more potent),NMD3,-0.261
TATCTTGAGAGATCAGTCTTTG,sensor-assay potency score (higher = more potent),NMD3,-0.699
TTTGCTTTCAGGTCCCACCTGG,sensor-assay potency score (higher = more potent),NMNAT2,0.293
TTTTTGAGCTTTTACATCCAGA,sensor-assay potency score (higher = more potent),NMD3,-0.415
TTTCACACAAGTACAGACCAAC,sensor-assay potency score (higher = more potent),NLRP9,-0.447
TTCTGTTAAATCAAGTTCCTTT,sensor-assay potency score (higher = more potent),NMNAT2,0.0856
TTGTTTAACGTACTTGTGCTTC,sensor-assay potency score (higher = more potent),NLRP9,-0.694
TTGACTTAAACTTTCAAGGCAT,sensor-assay potency score (higher = more potent),NLRP9,0.797
TTGGTAATGAACATTGAGCAAA,sensor-assay potency score (higher = more potent),NLRP9,-1.26
TTTCCTTTGTTTCATTTCCTGG,sensor-assay potency score (higher = more potent),NMNAT2,-0.769
TAGAGGACACAGATGGTGGACA,sensor-assay potency score (higher = more potent),NPBWR1,-0.757
TTGGTGAGCGACGTCCGCCGGC,sensor-assay potency score (higher = more potent),NOTCH4,-0.551
TCTGCAGCGACTCCTCCTCGGG,sensor-assay potency score (higher = more potent),NOXA1,-1.51
TAGAAATGAACACCTCTGGGGT,sensor-assay potency score (higher = more potent),NOX3,-0.411
TTAGGGACCTGGCATCATGGTT,sensor-assay potency score (higher = more potent),NOXA1,-1.05
AACTGGTACAGCCACCGCCAGC,sensor-assay potency score (higher = more potent),NPBWR1,-1.89
TTGGGGAAGATGCCGATGCGGC,sensor-assay potency score (higher = more potent),NOXA1,-1.12
TAAAGCTATGTGAAGAGCCTGA,sensor-assay potency score (higher = more potent),NOX3,0.784
TAGGGGTACACCATGTCCCTGC,sensor-assay potency score (higher = more potent),NOTCH4,0.0292
TCACCGCGTAGACAACTGGTAC,sensor-assay potency score (higher = more potent),NPBWR1,-1.33
TGGCATCATGGTTCGCTCCTGG,sensor-assay potency score (higher = more potent),NOXA1,-0.558
TGTTGTACTGGTCGATAGCCAC,sensor-assay potency score (higher = more potent),NPBWR1,-0.835
TCCTGGTAGGCAGTCGACGTGC,sensor-assay potency score (higher = more potent),NOXA1,-1.54
ATCACCGCGTAGACAACTGGTA,sensor-assay potency score (higher = more potent),NPBWR1,-0.96
TATATAGGAAAGAACATCTTAC,sensor-assay potency score (higher = more potent),NOTCH4,0.0056
TTGGTCCAGGGCTGAGTCCAGG,sensor-assay potency score (higher = more potent),NOXA1,-1.7
TTGGTGACGGTCTTCATGCGGG,sensor-assay potency score (higher = more potent),NPBWR1,-0.52
TTGTGTAGCACCTCCCAGGCTT,sensor-assay potency score (higher = more potent),NOXA1,-0.348
TACCAGAACAACTCATAGGAGG,sensor-assay potency score (higher = more potent),NOX3,-0.91
TATCTTCCTCGCATTATCGCAG,sensor-assay potency score (higher = more potent),NOTCH4,-0.574
TTGGAGCAGCTCAGCGCCGGGT,sensor-assay potency score (higher = more potent),NPBWR1,-1.46
TGGTAGGCAGTCGACGTGCAGC,sensor-assay potency score (higher = more potent),NOXA1,-1.86
TTGAACCCAAAATAACTCGTGT,sensor-assay potency score (higher = more potent),NOX3,-0.176
TCACACAGGACGTCCACCGTGT,sensor-assay potency score (higher = more potent),NOXA1,0.181
TAATTATTCTTTCACATGCATA,sensor-assay potency score (higher = more potent),NOX3,-1.3
TCTGTCTCTGCATCGAGGGGGC,sensor-assay potency score (higher = more potent),NOXA1,-0.532
TGTACTGGTCGATAGCCACGAT,sensor-assay potency score (higher = more potent),NPBWR1,-0.544
TAAAATTCAGGCACAGTGCGGA,sensor-assay potency score (higher = more potent),NOX3,-0.0572
ACATTGTGTAGCACCTCCCAGG,sensor-assay potency score (higher = more potent),NOXA1,-1.3
TAGAGGAAGGGGTTGAGGCAGC,sensor-assay potency score (higher = more potent),NPBWR1,0.0364
TAACTGAGTTGCCCAAGCTGGG,sensor-assay potency score (higher = more potent),NOXA1,-1.24
TAGATTTCAGAAGAGCAGCGAA,sensor-assay potency score (higher = more potent),NOX3,-0.277
TGATGAAGTAGGAGATAGCGAT,sensor-assay potency score (higher = more potent),NPBWR1,-0.908
TTGCATTAACAGCTATCCCATA,sensor-assay potency score (higher = more potent),NOX3,-1.07
TAGCGGTCTCTACAGAAGGTGA,sensor-assay potency score (higher = more potent),NOX3,-1.67
TTGATGGGCAGCACCAGCGTGA,sensor-assay potency score (higher = more potent),NPBWR1,-0.969
TTGTACTGGTCGATAGCCACGA,sensor-assay potency score (higher = more potent),NPBWR1,-0.0597
TAATAGAAATGAACACCTCTGG,sensor-assay potency score (higher = more potent),NOX3,-0.368
TTGAGGTAGCTCTCGTTAGGGG,sensor-assay potency score (higher = more potent),NOX3,-0.746
ATACTCGTCCTTGACACCGAAG,sensor-assay potency score (higher = more potent),NPR1,-1.26
TATAATATGCTGTCTTGGCAAA,sensor-assay potency score (higher = more potent),NPR1,-1.35
TTGATAGAACCTTCAAAGCTGT,sensor-assay potency score (higher = more potent),NPC1L1,-0.451
TTCCTGTATATGAAGAAGGAGA,sensor-assay potency score (higher = more potent),NPR1,-1.29
TTTCGTGTCAGCTCAATGCGTT,sensor-assay potency score (higher = more potent),NPR1,0.0994
TTGCTTTTAATCCAAATAGTTC,sensor-assay potency score (higher = more potent),NPSR1,-1.33
TTGGAGAGTGTCATGAGGCTTC,sensor-assay potency score (higher = more potent),NPC1L1,-0.0939
TCGATAGCCACGATGAGCTTGC,sensor-assay potency score (higher = more potent),NPBWR1,0.0042
TTGTTGGGCAAGAAGTTGCTGA,sensor-assay potency score (higher = more potent),NPC1L1,-0.757
TTGGGGTCCACCATCTTGCTTT,sensor-assay potency score (higher = more potent),NPC1L1,-0.775
TTGTCTTTGAAACCCTGCTTGA,sensor-assay potency score (higher = more potent),NPEPL1,-0.575
TTATGGAACTGCTCCACCGAGG,sensor-assay potency score (higher = more potent),NPC1L1,-0.788
TCGGTGTTCATCTCATTGCAGG,sensor-assay potency score (higher = more potent),NPEPL1,-1.16
TTGGTGATCGACAGACTCGCTT,sensor-assay potency score (higher = more potent),NPC1L1,0.12
TTTCAGTGCAAGCCACTGGGGA,sensor-assay potency score (higher = more potent),NPSR1,-0.49
TTGTCAGCTGTGGAGACTCGGG,sensor-assay potency score (higher = more potent),NPC1L1,-1.23
TTGGACAGTGTCCTCTTCCCAA,sensor-assay potency score (higher = more potent),NPSR1,-1.13
TTCTCCAGCTGCATCTTCCTGT,sensor-assay potency score (higher = more potent),NPR1,-0.0836
TAAAACACATTGGTGATCGTGT,sensor-assay potency score (higher = more potent),NPC1L1,0.009
TCATTGGTGAGTGAGTACCGGA,sensor-assay potency score (higher = more potent),NPR1,-1.01
TTGTCCAGGATGTTGCTGCTGT,sensor-assay potency score (higher = more potent),NPR1,-0.0226
TTGATCTCGTCTTCCAGAGAGC,sensor-assay potency score (higher = more potent),NPC1L1,-1.19
TAGAGGGGACAGCTGTCCGTGG,sensor-assay potency score (higher = more potent),NPEPL1,-0.837
TTGTGATAGGCCATGAACCTGG,sensor-assay potency score (higher = more potent),NPC1L1,-0.611
TTTTAATCCAAATAGTTCGGAT,sensor-assay potency score (higher = more potent),NPSR1,-0.423
TAGACTCCATTCTTGAGGCTGT,sensor-assay potency score (higher = more potent),NPR1,0.414
TCGCAGACCATCACAATGCAGC,sensor-assay potency score (higher = more potent),NPEPL1,-1.2
TTGATTTCCACCGTCTTCCCTG,sensor-assay potency score (higher = more potent),NPEPL1,-0.0975
TTCATGTCCGCCACAGCTGAGG,sensor-assay potency score (higher = more potent),NPEPL1,-1.03
TTGTAGTTCAGTACAACCCTGA,sensor-assay potency score (higher = more potent),NPR1,0.392
TTCGCTAAGCACTGCAATGTGG,sensor-assay potency score (higher = more potent),NPEPL1,-0.589
TTCTTCTTTCTCCTCCATGTGG,sensor-assay potency score (higher = more potent),NPSR1,-0.829
TAGCGCAGCCTCCTGGAGCTGA,sensor-assay potency score (higher = more potent),NPSR1,-0.612
TTGGAGTCCACCATCACTCGGC,sensor-assay potency score (higher = more potent),NPC1L1,0.203
